# Screening data from PubChem.
# Many of the other results were omitted from the sample, so hits are more common in it than they were.
# Dicer processing = inhibitors of human Dicer processing of pre-microRNA; cat-ELCCA pre-miR-21 Dicer processing, chemiluminescence; active compounds read high; hit rate 6% among 47,000; Q9UPY3; AID 1347074; z-score at 25 µM; in the data active = z-score above about 3, passing the limit was not always enough;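 also: plate controls were vehicle for no effect and no enzyme for full effect; higher signal means more uncleaved substrate so more Dicer inhibition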
# The depositor's hits bear a star.
SMILES,Dicer processing
O=S(=O)(Nc1ccc(F)cc1)c1cc(Cl)c(Cl)cc1Cl,-0.49
CCCCCOc1ccc(-c2cc(OCC)c3c(C)oc(C)c3c(=O)c2)cc1,-0.97
CCOC(=O)C1CSC(CC(=O)Nc2ccc(OC(F)(F)F)cc2)C(=O)N1 (centres undefined),2.5
CCOC(=O)C(C)Oc1ccc2c(=O)c(Oc3ccc(OC)cc3)coc2c1 (centres undefined),1.6
Cc1cc(SC(=O)N/C=C/c2ccco2)c(C)cc1Cl,-2.3
CCOc1cccc(C2c3c(oc4ccccc4c3=O)C(=O)N2c2ccccn2)c1 (centres undefined),5.9*
Cc1cc2n(n1)C(c1cccc(O)c1O)Nc1c(C)cccc1-2 (centres undefined),2.3
CN1CC=C(/C=C/c2ccccc2)CC1,3.8*
NC1=NC(c2ccccc2)n2c(nc3ccccc32)N1 (centres undefined),2.2
CCCOc1ccc2nc(NC(=O)OC)sc2c1,1.3
CCOC(=O)c1c(C)n(-c2ccccc2)c2ccc(O)cc12,1.5
COc1ccc2c(c1)c(C(=O)CN(C)C)c(C)n2C,4.7*
FC(F)(F)c1[nH]ncc1-c1nnnn1-c1ccc(Cl)cc1,4.8*
O=C(OCc1ccccc1)C1=NNC2C(=O)N(c3cccc(Cl)c3)C(=O)C12 (centres undefined),1.6
CC(=O)c1cc([N+](=O)[O-])c(Nc2ccccc2)s1,0.9
COc1ccc(C2C3C(=O)N(c4ccccc4)C(=O)C3ON2c2ccccc2)cc1 (centres undefined),-0.29
CCC(C)Cn1c(C)c2c(=O)n(-c3nc4ccccc4s3)[nH]c2cc1=O (centres undefined),0.75
Cc1noc(N2C(=O)C3C4C=CC(C4)C3C2=O)c1C (centres undefined),-0.05
CCOC(CNc1ccc2nnc(-c3ccccc3)n2n1)OCC,-0.5
CCSCCOC(=O)C1=C(C)NC2=C(C(=O)CCC2)C1c1ccccc1OCc1ccccc1 (centres undefined),6*
COc1ccccc1N1CCN(S(=O)(=O)c2ccc(-c3ccno3)s2)CC1,2.2
C(=C\c1ccc2c(c1)OCO2)/C1=NN(c2ccccc2)C(c2ccc3c(c2)OCO3)C1 (centres undefined),0.21
COc1ccc(Br)cc1C1Nc2c(C)cccc2-c2cc(C)nn21 (centres undefined),2.9
Cn1c2c(c(=O)n(C)c1=O)C(c1ccccc1Cl)C1C(=O)c3ccccc3C1=N2 (centres undefined),-0.8
O=C(c1cccs1)c1cn(CCOc2ccc(F)cc2)c2ccccc12,3.5*
SMILES,Dicer processing
O=C(O)c1ccccc1-c1c2ccc3cc(O)ccc3c2oc2c1ccc1cc(=O)ccc12,4.3*
Cc1ccc(-c2noc(COc3ccc(Cl)cc3)n2)cc1,6.9
Cn1nc(C(C)(C)C)cc1NC(=O)Nc1cccc2ccccc12,1.4
c1ccc(-n2nnnc2CSc2nnc3sc4ccccc4n23)cc1,-0.92
Cc1ccc(C2N3CC4(C)CN2CC(C)(C3)C4)cc1 (centres undefined),3*
NS(=O)(=O)c1ccc(N(S(=O)(=O)c2cccc(Cl)c2)S(=O)(=O)c2cccc(Cl)c2)cc1,-0.71
CCOC(=O)c1c(NC(=O)C(C)Oc2ccc(OC)cc2)sc2c1CCC(C)C2 (centres undefined),2.7
O=C(O)CSCC(=O)Nc1ccc(C(F)(F)F)cn1,-1.2
O=C(Nc1ccc2ccccc2n1)c1ccc(Cl)cc1,1.2
Nc1ccc2nc(-c3ccc(Cl)cc3)[nH]c2c1,2
Cc1nc2c(cnn2-c2ccccc2)c(=O)n1/N=C/c1ccc2c(c1)OCO2,2.1
O=C(C1CC1)N1c2ccccc2Sc2ccccc21,1.2
CC(C)(C)NC(=O)CSc1nc2ccccc2[nH]1,4.9*
Cc1ccc2c(c1)-c1cc(C)nn1C(c1ccc(C(=O)O)cc1)N2 (centres undefined),2.5
CCOC(=O)c1sc(-c2ccc(C(F)(F)F)cc2)nc1O,-0.27
CC(C)=NN/C(N)=N/C(=S)Nc1ccccc1,4*
CCOC(=O)c1cnn(-c2ccccc2)c1NC(=O)CN1CCN(C)CC1,-1.2
O=C(Nc1ccccc1)Nc1nccc(-c2cc(OCC(F)(F)F)ccc2OCC(F)(F)F)n1,-0.16
Cc1onc(-c2c(Cl)cccc2Cl)c1C(=O)ONC(=O)C(C)(C)C,0.7
N#Cc1c(N)nc2c(c1-c1ccccc1)CCCCC2,-2
CCOc1ccccc1Oc1coc2cc(O)ccc2c1=O,3.3*
CC(C)(C)NC(=O)[C@@H]1C[C@@H]2CCCC[C@@H]2CN1C(=O)c1ccc(C(F)(F)F)cc1,-0.8
CN1CCN(CC(=O)N2CCc3ccccc32)CC1,1.6
COC(=O)c1sc(C(C)(C)C)cc1NS(=O)(=O)c1ccc(OC)cc1,-0.67
CCC1(CC)Cc2ccccc2C2=C(C(=O)N3CCOCC3)C(=O)C(=O)N21,4*
SMILES,Dicer processing
CN(NC1OC(=O)c2ccccc21)c1ncc(Cl)cc1C(F)(F)F (centres undefined),0.04
N#Cc1nc(COc2ccc(F)cc2)oc1NCCCn1ccnc1,1.1
COc1cc2c(cc1OC)-c1c(C#N)c(-c3ccc4c(c3)OCO4)c(C(C)=O)n1CC2,1.8
Cn1ccnc1SCC(=O)Nc1ccc(F)c(Cl)c1,1.2
COc1ccc(C2=NN3C(C2)c2cc(Br)ccc2OC3c2ccncc2)cc1 (centres undefined),8.2*
CNC(=S)N/N=C/c1ccccc1O,1.4
CSc1nnc2c(n1)OC(c1ccc(C(=O)O)cc1)Nc1ccc(Br)cc1-2 (centres undefined),0.21
O=C1C(c2cc3ccccc3cn2)=C(O)c2ccccc21,0.94
CC(C)(C)NC(=O)c1cc2nc(-c3ccc(Br)cc3)cc(C(F)(F)F)n2n1,-1.2
CCc1ccc(C2Nc3cccc4cccc(c34)N2)cc1,0.54
Cc1nc2c(cnn2-c2ccccc2)c(=O)n1/N=C/c1ccccc1,-0.04
CCCN1C(=O)C2(/C(=C(/O)c3ccc(C)cc3)C(=O)C(=O)N2CCCOC)c2ccccc21 (centres undefined),1.2
CCCn1c(C(O)c2ccccc2)nc2ccccc21 (centres undefined),0.43
O=C(O)CCCNc1n[nH]c(=O)[nH]c1=O,2.4
Cc1ccc(C)c(OCCCC(C)(C)C(=O)O)c1,-0.96
O=C(O)CSc1nnc(-c2ccccc2Br)o1,-1.1
COC(=O)c1sc(N2CCCC2)c(C#N)c1-c1cccs1,-2.2
CCc1ccc(-n2nnnc2-c2cn[nH]c2-c2ccccc2)cc1,-1.9
Cc1oc2c(cc(O)c3ccccc32)c1C(=O)O,-4.2
Nc1nonc1-c1nc2ccccc2n1CC(=O)N1CCCCC1,0.13
Cc1cc(C)n2c(SCc3ccc(Br)cc3)nnc2n1,1.3
O=C1Cn2c(nc3ccccc32)N1c1ccccc1F,1.4
CCOC(=O)c1ccc([N+](=O)[O-])c(C)c1,-2.5
CSc1scc2c1C(=O)CC(C)(C)C2,0.87
COC(=O)c1scc(Br)c1O,1
C(#Cc1csc(/C=N/Nc2ccccc2)c1)c1ccccc1,-0.47
O=c1c2ccccc2nc2n1CCN2Cc1ccccc1,-0.6
CNS(=O)(=O)c1cc(-c2nnc(Nc3ccc4c(c3)OCO4)c3ccccc23)ccc1C,4.8*
